# What was measured:
# Assay in all cases: DAPPL (digital affinity profiling via proximity ligation, sequencing); 10 mM Tris-HCl pH 7.5, 50 mM NaCl, 1 mM DTT, 4% glycerol, room temperature, 30 min; GST-TFs on glutathione beads, 16-mer random dsDNA library, 0.1% formaldehyde crosslink after washing; high values mean tight binding
# Settings in all cases: protein: recombinant; tags: N-terminal GST; dsDNA, one strand shown
# ERF = molecular target: T1, ERF (Homo sapiens, UniProt P50548 1-548)
# T1 sequence: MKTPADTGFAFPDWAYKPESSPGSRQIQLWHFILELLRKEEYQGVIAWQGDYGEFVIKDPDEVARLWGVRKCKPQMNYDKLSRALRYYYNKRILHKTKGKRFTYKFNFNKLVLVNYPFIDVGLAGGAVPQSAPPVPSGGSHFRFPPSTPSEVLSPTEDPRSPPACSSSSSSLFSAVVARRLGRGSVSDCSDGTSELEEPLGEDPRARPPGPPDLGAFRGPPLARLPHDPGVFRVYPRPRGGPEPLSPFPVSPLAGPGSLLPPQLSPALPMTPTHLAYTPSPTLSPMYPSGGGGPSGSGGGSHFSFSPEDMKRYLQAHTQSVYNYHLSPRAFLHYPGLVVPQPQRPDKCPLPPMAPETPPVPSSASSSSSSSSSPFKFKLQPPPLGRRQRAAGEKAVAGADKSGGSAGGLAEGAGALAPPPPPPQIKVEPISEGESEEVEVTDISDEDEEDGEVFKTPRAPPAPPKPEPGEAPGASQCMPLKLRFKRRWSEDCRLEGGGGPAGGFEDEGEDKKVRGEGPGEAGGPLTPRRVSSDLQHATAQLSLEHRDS
# In short: (§1)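 Human transcription factors carrying a GST fusion were produced in yeast, bound to glutathione beads, tagged with DNA barcodes and pooled together with a tag-only sample. Each pool was held with 200 nmole of a random double-stranded 16-mer DNA library in Tris/NaCl/DTT/glycerol buffer for 30 min at room temperature, then washed, crosslinked in 0.1% formaldehyde, proximity-ligated with BsaI/T4 ligase (1 h, 37 °C), PCR-amplified and sequenced on an Illumina NextSeq500. Binding signal is the read frequency of each hexamer for a given factor divided by its frequency in the tag-only sample.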
# ETV3L = molecular target: T2, ETV3L (Homo sapiens, UniProt Q6ZN32 1-361)
# T2 sequence: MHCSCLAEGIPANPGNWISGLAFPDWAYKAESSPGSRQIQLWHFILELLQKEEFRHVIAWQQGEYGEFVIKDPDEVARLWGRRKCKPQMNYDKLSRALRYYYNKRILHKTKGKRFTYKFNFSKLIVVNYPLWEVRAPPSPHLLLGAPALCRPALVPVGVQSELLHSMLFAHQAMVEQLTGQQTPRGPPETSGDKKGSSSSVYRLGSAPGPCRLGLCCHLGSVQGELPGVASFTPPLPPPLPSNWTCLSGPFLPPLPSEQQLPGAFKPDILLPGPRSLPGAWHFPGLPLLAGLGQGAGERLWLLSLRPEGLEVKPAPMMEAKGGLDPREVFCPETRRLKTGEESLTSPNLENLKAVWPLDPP
# In short: as §1
# ETS2 = molecular target: T3, ETS2 (Homo sapiens, UniProt P15036 1-469)
# T3 sequence: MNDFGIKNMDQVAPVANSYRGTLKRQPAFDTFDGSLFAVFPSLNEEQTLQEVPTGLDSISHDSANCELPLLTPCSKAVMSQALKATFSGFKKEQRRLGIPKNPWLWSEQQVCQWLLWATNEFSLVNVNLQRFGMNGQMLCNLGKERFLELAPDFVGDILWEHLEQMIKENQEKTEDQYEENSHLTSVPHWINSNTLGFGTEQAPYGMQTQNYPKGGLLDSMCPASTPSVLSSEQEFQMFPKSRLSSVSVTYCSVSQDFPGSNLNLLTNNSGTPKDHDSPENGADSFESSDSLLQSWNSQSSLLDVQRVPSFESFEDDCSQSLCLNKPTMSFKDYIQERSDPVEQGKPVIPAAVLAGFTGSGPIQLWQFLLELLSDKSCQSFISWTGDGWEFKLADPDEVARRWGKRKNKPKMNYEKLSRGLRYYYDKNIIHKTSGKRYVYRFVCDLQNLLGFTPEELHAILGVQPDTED
# In short: as §1
# SPDEF = molecular target: T4, SPDEF (Homo sapiens, UniProt O95238 1-335)
# T4 sequence: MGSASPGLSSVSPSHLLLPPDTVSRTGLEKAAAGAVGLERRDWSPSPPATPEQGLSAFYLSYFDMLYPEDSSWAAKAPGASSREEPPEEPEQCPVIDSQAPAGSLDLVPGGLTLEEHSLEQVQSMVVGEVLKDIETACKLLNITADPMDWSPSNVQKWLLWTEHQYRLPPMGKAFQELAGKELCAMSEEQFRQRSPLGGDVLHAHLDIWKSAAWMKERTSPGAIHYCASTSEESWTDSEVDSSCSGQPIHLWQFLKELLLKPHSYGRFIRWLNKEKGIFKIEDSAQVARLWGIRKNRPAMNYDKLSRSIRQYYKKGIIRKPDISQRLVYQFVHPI
# In short: as §1
# ETV7 = molecular target: T5, ETV7 (Homo sapiens, UniProt Q9Y603 1-341)
# T5 sequence: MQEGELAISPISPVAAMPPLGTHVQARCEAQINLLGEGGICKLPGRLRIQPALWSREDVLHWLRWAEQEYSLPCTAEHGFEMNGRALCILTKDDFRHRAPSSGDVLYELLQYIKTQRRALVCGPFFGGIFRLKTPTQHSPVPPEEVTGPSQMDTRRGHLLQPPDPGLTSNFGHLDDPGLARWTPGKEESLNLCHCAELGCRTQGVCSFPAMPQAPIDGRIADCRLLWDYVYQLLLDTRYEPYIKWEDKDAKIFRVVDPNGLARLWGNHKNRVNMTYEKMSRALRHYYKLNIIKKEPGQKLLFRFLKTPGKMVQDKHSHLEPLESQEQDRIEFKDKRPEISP
# In short: as §1
# ELF5 = molecular target: T6, ELF5 (Homo sapiens, UniProt Q9UKW6-2 1-255)
# T6 sequence: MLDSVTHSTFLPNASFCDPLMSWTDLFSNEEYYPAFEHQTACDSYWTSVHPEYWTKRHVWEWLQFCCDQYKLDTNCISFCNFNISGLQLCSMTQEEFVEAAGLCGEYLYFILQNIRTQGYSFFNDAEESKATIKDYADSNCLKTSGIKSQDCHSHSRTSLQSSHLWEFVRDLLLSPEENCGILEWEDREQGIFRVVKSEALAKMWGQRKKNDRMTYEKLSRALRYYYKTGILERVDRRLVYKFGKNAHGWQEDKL
# In short: as §1
# ETV3 = molecular target: T7, ETV3 (Homo sapiens, UniProt P41162-2 1-143)
# T7 sequence: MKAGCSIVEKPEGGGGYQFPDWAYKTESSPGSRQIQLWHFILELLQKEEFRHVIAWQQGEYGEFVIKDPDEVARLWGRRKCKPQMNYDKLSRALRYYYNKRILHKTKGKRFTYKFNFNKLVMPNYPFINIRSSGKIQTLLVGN
# In short: as §1
# ETV6 = ETV6 (Homo sapiens, UniProt P41212 1-452)
# Chain of ETV6 (P41212 whole entry): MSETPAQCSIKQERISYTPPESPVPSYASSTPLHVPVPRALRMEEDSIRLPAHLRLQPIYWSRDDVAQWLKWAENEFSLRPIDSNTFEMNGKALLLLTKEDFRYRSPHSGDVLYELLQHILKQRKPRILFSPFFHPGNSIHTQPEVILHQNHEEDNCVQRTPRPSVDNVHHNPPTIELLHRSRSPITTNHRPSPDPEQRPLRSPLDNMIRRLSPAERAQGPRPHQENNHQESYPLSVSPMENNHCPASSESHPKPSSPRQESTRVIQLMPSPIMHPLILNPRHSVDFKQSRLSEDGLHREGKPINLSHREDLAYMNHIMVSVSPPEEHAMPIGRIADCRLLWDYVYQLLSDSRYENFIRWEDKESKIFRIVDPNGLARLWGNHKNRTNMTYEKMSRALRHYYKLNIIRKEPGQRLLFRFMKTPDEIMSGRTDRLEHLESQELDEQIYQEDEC
# In short: as §1
Sequence,binding signal (ERF),binding signal (ETV3L),binding signal (ETS2),binding signal (SPDEF),binding signal (ETV7),binding signal (ELF5),binding signal (ETV3),binding signal (ETV6)
TATGAT,"1.22 fold enrichment (6-mer frequency, TF over GST control)","1.18 fold enrichment (6-mer frequency, TF over GST control)","1.17 fold enrichment (6-mer frequency, TF over GST control)","1.23 fold enrichment (6-mer frequency, TF over GST control)","1.25 fold enrichment (6-mer frequency, TF over GST control)","1.26 fold enrichment (6-mer frequency, TF over GST control)","1.26 fold enrichment (6-mer frequency, TF over GST control)","1.17 fold enrichment (6-mer frequency, TF over GST control)"
TCTCGG,"1.24 fold enrichment (6-mer frequency, TF over GST control)","1.48 fold enrichment (6-mer frequency, TF over GST control)","1.3 fold enrichment (6-mer frequency, TF over GST control)","1.24 fold enrichment (6-mer frequency, TF over GST control)","1.23 fold enrichment (6-mer frequency, TF over GST control)","1.32 fold enrichment (6-mer frequency, TF over GST control)","1.37 fold enrichment (6-mer frequency, TF over GST control)","1.33 fold enrichment (6-mer frequency, TF over GST control)"
CCTATA,"1.33 fold enrichment (6-mer frequency, TF over GST control)","1.34 fold enrichment (6-mer frequency, TF over GST control)","1.42 fold enrichment (6-mer frequency, TF over GST control)","1.45 fold enrichment (6-mer frequency, TF over GST control)","1.31 fold enrichment (6-mer frequency, TF over GST control)","1.39 fold enrichment (6-mer frequency, TF over GST control)","1.36 fold enrichment (6-mer frequency, TF over GST control)","1.39 fold enrichment (6-mer frequency, TF over GST control)"
TGCTCG,"1.38 fold enrichment (6-mer frequency, TF over GST control)","1.46 fold enrichment (6-mer frequency, TF over GST control)","1.29 fold enrichment (6-mer frequency, TF over GST control)","1.07 fold enrichment (6-mer frequency, TF over GST control)","1.18 fold enrichment (6-mer frequency, TF over GST control)","1.18 fold enrichment (6-mer frequency, TF over GST control)","1.3 fold enrichment (6-mer frequency, TF over GST control)","1.31 fold enrichment (6-mer frequency, TF over GST control)"
TAACAA,"1.33 fold enrichment (6-mer frequency, TF over GST control)","1.18 fold enrichment (6-mer frequency, TF over GST control)","1.15 fold enrichment (6-mer frequency, TF over GST control)","1.14 fold enrichment (6-mer frequency, TF over GST control)","1.21 fold enrichment (6-mer frequency, TF over GST control)","1.14 fold enrichment (6-mer frequency, TF over GST control)","1.19 fold enrichment (6-mer frequency, TF over GST control)","1.15 fold enrichment (6-mer frequency, TF over GST control)"
CTTATT,"1.44 fold enrichment (6-mer frequency, TF over GST control)","1.5 fold enrichment (6-mer frequency, TF over GST control)","1.51 fold enrichment (6-mer frequency, TF over GST control)","1.54 fold enrichment (6-mer frequency, TF over GST control)","1.43 fold enrichment (6-mer frequency, TF over GST control)","1.42 fold enrichment (6-mer frequency, TF over GST control)","1.31 fold enrichment (6-mer frequency, TF over GST control)","1.48 fold enrichment (6-mer frequency, TF over GST control)"
GGCTTC,"1.7 fold enrichment (6-mer frequency, TF over GST control)","1.61 fold enrichment (6-mer frequency, TF over GST control)","1.7 fold enrichment (6-mer frequency, TF over GST control)","1.6 fold enrichment (6-mer frequency, TF over GST control)","1.54 fold enrichment (6-mer frequency, TF over GST control)","1.81 fold enrichment (6-mer frequency, TF over GST control)","1.65 fold enrichment (6-mer frequency, TF over GST control)","1.85 fold enrichment (6-mer frequency, TF over GST control)"
TACCCG,"1.41 fold enrichment (6-mer frequency, TF over GST control)","1.56 fold enrichment (6-mer frequency, TF over GST control)","1.42 fold enrichment (6-mer frequency, TF over GST control)","1.59 fold enrichment (6-mer frequency, TF over GST control)","1.43 fold enrichment (6-mer frequency, TF over GST control)","1.5 fold enrichment (6-mer frequency, TF over GST control)","1.47 fold enrichment (6-mer frequency, TF over GST control)","1.5 fold enrichment (6-mer frequency, TF over GST control)"
ACATCT,"1.24 fold enrichment (6-mer frequency, TF over GST control)","1.24 fold enrichment (6-mer frequency, TF over GST control)","1.27 fold enrichment (6-mer frequency, TF over GST control)","1.26 fold enrichment (6-mer frequency, TF over GST control)","1.49 fold enrichment (6-mer frequency, TF over GST control)","1.3 fold enrichment (6-mer frequency, TF over GST control)","1.17 fold enrichment (6-mer frequency, TF over GST control)","1.29 fold enrichment (6-mer frequency, TF over GST control)"
TTCGCC,"1.14 fold enrichment (6-mer frequency, TF over GST control)","1.27 fold enrichment (6-mer frequency, TF over GST control)","1.12 fold enrichment (6-mer frequency, TF over GST control)","1.1 fold enrichment (6-mer frequency, TF over GST control)","1.18 fold enrichment (6-mer frequency, TF over GST control)","1.04 fold enrichment (6-mer frequency, TF over GST control)","1.08 fold enrichment (6-mer frequency, TF over GST control)","1.16 fold enrichment (6-mer frequency, TF over GST control)"
ATATCA,"1.19 fold enrichment (6-mer frequency, TF over GST control)","1.1 fold enrichment (6-mer frequency, TF over GST control)","1.2 fold enrichment (6-mer frequency, TF over GST control)","1.2 fold enrichment (6-mer frequency, TF over GST control)","1.13 fold enrichment (6-mer frequency, TF over GST control)","1.11 fold enrichment (6-mer frequency, TF over GST control)","1.23 fold enrichment (6-mer frequency, TF over GST control)","1.18 fold enrichment (6-mer frequency, TF over GST control)"
GCTTTG,"1.09 fold enrichment (6-mer frequency, TF over GST control)","1.19 fold enrichment (6-mer frequency, TF over GST control)","1.16 fold enrichment (6-mer frequency, TF over GST control)","1.12 fold enrichment (6-mer frequency, TF over GST control)","1.44 fold enrichment (6-mer frequency, TF over GST control)","1.13 fold enrichment (6-mer frequency, TF over GST control)","1.15 fold enrichment (6-mer frequency, TF over GST control)","1.24 fold enrichment (6-mer frequency, TF over GST control)"
TCTACT,"1.42 fold enrichment (6-mer frequency, TF over GST control)","1.51 fold enrichment (6-mer frequency, TF over GST control)","1.41 fold enrichment (6-mer frequency, TF over GST control)","1.42 fold enrichment (6-mer frequency, TF over GST control)","1.32 fold enrichment (6-mer frequency, TF over GST control)","1.37 fold enrichment (6-mer frequency, TF over GST control)","1.2 fold enrichment (6-mer frequency, TF over GST control)","1.41 fold enrichment (6-mer frequency, TF over GST control)"
AATGCC,"1.12 fold enrichment (6-mer frequency, TF over GST control)","1.07 fold enrichment (6-mer frequency, TF over GST control)","1.17 fold enrichment (6-mer frequency, TF over GST control)","1.21 fold enrichment (6-mer frequency, TF over GST control)","1.22 fold enrichment (6-mer frequency, TF over GST control)","1.21 fold enrichment (6-mer frequency, TF over GST control)","1.24 fold enrichment (6-mer frequency, TF over GST control)","1.19 fold enrichment (6-mer frequency, TF over GST control)"
GGCCTT,"1.12 fold enrichment (6-mer frequency, TF over GST control)","1.05 fold enrichment (6-mer frequency, TF over GST control)","1.09 fold enrichment (6-mer frequency, TF over GST control)","1.06 fold enrichment (6-mer frequency, TF over GST control)","1.34 fold enrichment (6-mer frequency, TF over GST control)","1.06 fold enrichment (6-mer frequency, TF over GST control)","1.11 fold enrichment (6-mer frequency, TF over GST control)","1.04 fold enrichment (6-mer frequency, TF over GST control)"

# Source: PMC7862700, “An all-to-all approach to the identification of sequence-specific readers for epigenetic DNA modifications on cytosine”
